# Results taken from PubChem BioAssay.
# Active and inactive are the calls of the source. Unless noted, no rule for the calls is given here.
# Experiments:
# [1] = tested on: XIP peptide (Xip251-270) binding; assay: XIP fragment 251-270 binding compounds – biochemical, small-molecule microarray, fluorescence 635/667 nm, 0.1 µg/mL protein, primary screen (AID 1182); conditions: fluorescent protein binding, 635 nm, higher = more signal, called active from +8 up or from −8 down
# [2] = tested on: XIP peptide (Xip251-270); assay: compounds binding XIP fragment 251-270 – biochemical, small-molecule microarray, fluorescence 635/667 nm, 0.5 µg/mL protein, primary screen (AID 1183); conditions: fluorescence 635 nm, higher = more signal
# [3] = blood-stage malaria parasite viability loss – strain 3D7, DAPI fluorescence, 100 nL, primary screen (AID 1184);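 also: parasites grown inside human red blood cells in medium with human serum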; conditions: P. falciparum 3D7 growth, 3 d, higher = more signal
# [4] = target: Homeobox protein Hox-A13 (Mus musculus) (UniProt Q62424); assay: disruptors of Hoxa13 oligonucleotide interaction – biochemical, fluorescence polarization, labeled oligonucleotide, primary screen (AID 1185); conditions: Hoxa13:DNA binding, 15 min, higher = more signal, called active from +8 up or from −8 down
# Sequence of Homeobox protein Hox-A13 (Mus musculus) (Q62424 whole entry, looked up): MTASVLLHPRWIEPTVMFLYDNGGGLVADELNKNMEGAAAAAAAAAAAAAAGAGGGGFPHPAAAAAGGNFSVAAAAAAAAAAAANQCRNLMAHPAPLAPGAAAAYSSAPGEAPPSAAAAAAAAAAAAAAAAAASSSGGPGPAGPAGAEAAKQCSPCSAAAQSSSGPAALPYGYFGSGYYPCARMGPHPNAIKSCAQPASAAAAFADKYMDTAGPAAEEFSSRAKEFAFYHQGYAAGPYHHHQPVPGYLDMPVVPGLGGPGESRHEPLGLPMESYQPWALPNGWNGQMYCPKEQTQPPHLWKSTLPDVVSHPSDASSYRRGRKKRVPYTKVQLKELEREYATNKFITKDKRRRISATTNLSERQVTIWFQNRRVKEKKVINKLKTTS
# [5] = blockers of DNA damage checkpoint Chk1 activation – imaging, HeLa, hydroxyurea, phospho-Chk1 antibody, percent positive cells, primary screen (AID 1186); conditions: hydroxyurea-induced phospho-Chk1 immunofluorescence imaging, higher = more signal
# [6] = blockers of DNA damage checkpoint Chk1 activation – imaging, HeLa, hydroxyurea, phospho-Chk1 nuclear intensity, primary screen (AID 1187); conditions: hydroxyurea-induced phospho-Chk1 immunofluorescence imaging, higher = more signal
Structure (SMILES),composite z-score [1],composite z-score [2],z-score [3],z-score [4],z-score [5],z-score [6]
Cc1ccc(S[C@]2(C(=O)NCC(F)(F)F)CC(=O)N(Cc3ccccc3C(F)(F)F)[C@@H]2c2ccc(CO)cc2I)cc1,-0.485 (inactive),-0.0347,-0.115,-2.45 (inactive),0.504 (inactive),1.27 (inactive)
O=C(CS)NCCCCCNC(=O)[C@@H]1C[C@@H]2C(=O)N3CCC[C@H]3C(=O)N2[C@@H]1c1cccc(OCCO)c1,2.29 (inactive),0.839,1.05,-3.61 (inactive),1.25 (inactive),0.575 (inactive)
CC[C@H]1C2=C3C(CC[C@H]4C(OCc5ccc(F)cc5C(F)(F)F)OC[C@](C)([C@@H]34)N(C(=O)OC(C)(C)C)C2)C(COC)C1COC (stereo partly specified),0.716 (inactive),-0.379,0.133,-1.11 (inactive),0.645 (inactive),0.217 (inactive)
CC(CO)N1C(=O)[C@@H]2[C@H]3C(=O)OCC=C[C@H]3OC23C=CCN(Cc2ccccc2)C(=O)[C@@H]13 (stereo partly specified),-0.542 (inactive),0.189,-0.379,-2.5 (inactive),-0.539 (inactive),-0.113 (inactive)
[N-]=[N+]=NCc1ccccc1C[C@@]1(C(=O)NCc2ccccc2)N=C(c2ccc(OCCCO)cc2)O[C@@H]1c1ccccc1N=[N+]=[N-],0.047 (inactive),0.558,-2.37,0.321 (inactive),-0.299 (inactive),-0.147 (inactive)
CCCCCCCCCCC(O)C1C=CC2C(=O)N(C)C(=O)C2N1Nc1ccc([N+](=O)[O-])cc1[N+](=O)[O-] (stereo unspecified),-0.0993 (inactive),0.464,0.625,-3.99 (inactive),0.496 (inactive),-0.12 (inactive)
CCOc1cc(C(O)C2C=CC3C(=O)N(C)C(=O)C3N2Nc2ccccc2)ccc1O (stereo unspecified),0.705 (inactive),0.273,-0.211,-2.42 (inactive),-0.0768 (inactive),-0.677 (inactive)
COCCOC(=O)N1C(=O)[C@@]2(c3cc(C#CC4=CCCCC4)ccc31)[C@H](c1ccc(OCCO)cc1)N1[C@H](c3ccccc3)[C@H](c3ccccc3)OC(=O)[C@H]1[C@@H]2C(=O)NC[C@H](O)c1ccccc1,0.575 (inactive),0.622,-2.1,1.86 (inactive),0.107 (inactive),0.576 (inactive)
[N-]=[N+]=NCc1ccccc1[C@H]1OC(c2ccc(OCCCO)cc2)=N[C@@]1(CCS(=O)(=O)c1ccccc1)C(=O)NCC(O)CO (stereo partly specified),1.2 (inactive),0.781,-2.41,-2.82 (inactive),-0.0433 (inactive),0.0231 (inactive)
C=C(CCCC)/C(=C/C[C@@H](OC(=O)c1ccncc1)c1ccccc1OCCO)c1cnc2ccccc2c1,0.0648 (inactive),0.647,-3.02,-3.49 (inactive),0.294 (inactive),-0.0646 (inactive)
COC(=O)c1c(CC[C@@H](CO)NC(=O)N[C@H](Cn2cc(C3(O)CCCCC3)nn2)C(C)C)oc(C(C)=O)c1C(=O)OC,0.0887 (inactive),0.837,-2.24,-1.69 (inactive),0.303 (inactive),0.608 (inactive)
C=C[C@@H](OC)[C@H](OC(=O)Nc1ccc(SC)cc1)c1ccc(O)c(F)c1,0.313 (inactive),0.0562,-0.386,-4.2 (inactive),-0.337 (inactive),-0.23 (inactive)
COc1ccc(C(O)C2C=CC3C(=O)N(c4ccccc4)C(=O)C3N2Nc2ccc([N+](=O)[O-])cc2)cc1 (stereo unspecified),0.584 (inactive),0.797,-0.906,-3.98 (inactive),0.895 (inactive),-0.355 (inactive)
CC(C)(C)N1CC=CC23O[C@@H]4C=CCOC(=O)[C@@H]4[C@H]2C(=O)N(CCCCCCO)[C@@H]3C1=O (stereo partly specified),-0.196 (inactive),0.448,-0.429,-4.45 (inactive),-0.156 (inactive),-0.43 (inactive)
COC(=O)[C@@]1(Cc2ccccc2)[C@H]2c3cc(C(=O)N(C)C)n(CCN4CNCC4=O)c3C[C@H]2CN1C(=O)c1ccccc1,0.858 (inactive),1.01,-0.17,-2.94 (inactive),-0.232 (inactive),-0.33 (inactive)
Cc1cc(C)c(C(O)C2C=CC3C(=O)N(c4ccccc4)C(=O)C3N2Nc2ccc(C(C)C)cc2)c(C)c1 (stereo unspecified),1.21 (inactive),0.736,-0.701,-3.21 (inactive),0.609 (inactive),0.335 (inactive)
COC(=O)[C@H](Cc1ccccc1)N1CC(/C=C/C2CC2)=C[C@H]1[C@H](O)Cc1ccccc1,0.444 (inactive),0.337,-1.65,-5.54 (inactive),-0.45 (inactive),-0.749 (inactive)
COC(=O)[C@@]1(Cc2ccc(F)cc2)[C@H]2c3cc(C(=O)N(C)C)n(Cc4cc(F)cc5c4OCOC5)c3C[C@H]2CN1C(=O)c1ccccc1,1.21 (inactive),0.628,-1.54,-2.73 (inactive),-0.909 (inactive),-0.669 (inactive)
CO[C@H]1O[C@H](CO)[C@@H](OC(=O)Nc2ccccc2-c2ccccc2)[C@H](OC(=O)Nc2ccc3c(c2)OCO3)[C@H]1OC(=O)Nc1ccc2c(c1)OCO2,0.886 (inactive),0.892,-1.6,-9.89 (active),-0.356 (inactive),-0.272 (inactive)
C=C(COC)C(=O)CC[C@@H](OC(=O)c1cccnc1)c1ccc(OCCO)cc1,-0.344 (inactive),0.481,0.415,-4.4 (inactive),-0.0647 (inactive),-0.573 (inactive)
CC1=C[C@@]2(CO)C(=O)[C@]3(CO3)[C@@H]1[C@H]1[C@]2(C)C=C(CO)C(=O)[C@]12CO2,0.188 (inactive),0.454,-1.27,-4.58 (inactive),-0.441 (inactive),-0.35 (inactive)
C=CCOC(=O)[C@H]1[C@@H]2C(=O)O[C@@H](c3ccccc3)[C@@H](c3ccccc3)N2[C@@H](c2ccc(OCCOC(=O)[C@H]3C[C@H]4C(=O)N[C@@H](CC(C)C)C(=O)N4[C@H]3c3cccc(OCCO)c3)cc2)[C@]12C(=O)Nc1ccc(I)cc12,0.124 (inactive),0.694,-1.79,0.344 (inactive),-0.592 (inactive),-1.19 (inactive)
O=C1NC(=O)C2C1C=CC(C(O)c1ccco1)N2Nc1ccccn1 (stereo unspecified),-0.409 (inactive),-0.195,1.36,-3.55 (inactive),0.0556 (inactive),-0.0488 (inactive)
COCCCNC(=O)[C@@]1(Cc2ccccc2N=[N+]=[N-])N=C(c2ccc(OCCCO)cc2)O[C@H]1c1ccccc1,0.226 (inactive),0.818,-2.49,-5.46 (inactive),0.0251 (inactive),0.285 (inactive)
CN(C)CCCNC(=O)[C@@]1(C)c2ccccc2C(=O)N(Cc2ccccc2)[C@H]1c1ccc(CO)cc1,-0.328 (inactive),-0.711,-0.649,-2.18 (inactive),0.559 (inactive),0.749 (inactive)
C=CCC(OC(C)=O)[C@@H]1[C@@H](N(Cc2ccc(-c3cccc(C(F)(F)F)c3)o2)C(=O)c2ccc(-c3ccccc3)cc2)c2cc(OCCCO)ccc2N1C(=O)c1ccc2ccccc2n1 (stereo partly specified),-0.211 (inactive),-0.102,-0.746,-1.33 (inactive),0.768 (inactive),0.615 (inactive)
